Results taken from PubChem BioAssay (Tox21).
Several values for one entry are separate records, joined by “and”; a condition that tells them apart may be missing. Equal entries are not always repeated. Records with an inconclusive call do not appear. Unmarked numbers belong to inactive results. Activity calls are given as the source filed them. The call rests on the fitted dose curve; in most records, active means well fitted inhibition curve with a large enough effect in the repeat runs; inconclusive means weak or mixed curves; inactive means flat fitted curve, though single readings scatter.

assay: qHTS assay to identify small molecule HDAC inhibitors (AID 1259364); details: HCT-116 HDAC-Glo I/II luminescence, 2 h; series mostly up to 92.4 µM; activity change, negative = inhibition: at the top concentration; further: nearly all actives have a fitted effect of over 45% in size; on activity change, negative = inhibition: top concentration of the series differs between compounds
Description: U.S. Tox21 Program National Center for Advancing Translational Sciences [NCATS] NIH Chemical Genomics Center [NCGC] U.S. Environmental Protection Agency [EPA] National Institutes of Environmental Health Sciences [NIEHS] National Toxicology Program [NTP] U.S. Food and Drug Administration [FDA] Tox21 Assay Overview: Histone deacetylases (HDACs) are a group of epigenetic enzymes that regulate gene expression by histone deacetylation. HDACs are capable of introducing epigenetic modifications and such aberrations contribute to the onset and progression of several human diseases, thus making HDACs a popular therapeutic target. For identifying endogenous class I/II HDAC inhibitors a homogenous, luminogenic HDAC I/II cell based assay was used to measure the relative activity of class I and II HDACs from cells. Wild type HCT-116 cells were used to screen Tox21 libraries for identifying class I/II HDAC inhibitors.
Tox21 Assay Protocol Summary: HCT-116 cells were dispensed at 1,500 per well in 5uL of culture medium into white solid bottom 1536-well plates (Greiner Bio-One, Monroe, NC) using a Multidrop Combi (Thermo Scientific, Waltham, MA) dispenser. The assay plates were incubated at 37 C and 5% CO2 for an overnight, and then 23nL of compounds dissolved in DMSO and positive control were transferred using a Pintool station (Wako, San Diego, CA). The assay plates were incubated at 37C and 5% CO2 for 2hr. After compound treatment, 4uL of HDAC-Glo reagent (Promega Corporation, Madison, WI) was added to each well of the assay plates using Flying Reagent Dispenser (FRD, Aurora Discovery, San Diego, CA) and incubated the assay plates at room temperature for 30min. The luminescence signal was quantified using a ViewLux plate reader (Perkin Elmer, Shelton, CT).
On the % scale 0 is the no-effect control and ±100 the full control effect; potency means the concentration at half of the fitted maximal effect.

Row | Compound | Potency | activity change, negative = inhibition
1 | Cc1cc(N=Nc2ccccc2C)ccc1N | 8.63 µM (active) and 4.86 µM (active) | 
2 | CCOCCOC(C)=O |  | 2.18%
3 | O=C(Nc1ccc2[nH]ccc2c1)c1cc2cc(F)ccc2n1Cc1cccc(F)c1 |  | -5.75%
4 | CC(C)(C)c1ccc(CSc2cnn(C(C)(C)C)c(=O)c2Cl)cc1 |  | -12.6%
5 | CCCCCCCCCC[N+](C)(C)CCCCCCCCCC |  | 10.4%
6 | Cl/C=C\CCl |  | -0.552%
7 | ClC1=C(Cl)[C@]2(Cl)[C@@H]3[C@@H](Cl)[C@H](Cl)C[C@@H]3[C@@]1(Cl)C2(Cl)Cl |  | -9.96%
8 | Fc1cccc(Cl)c1CCl |  | -5.17%
9 | CC(=O)[O-].CC(=O)[O-].O.O.[Cd+2] |  | 2.92%
10 | N#CCCC(Br)(C#N)CBr (stereo not given) |  | -1.99%
11 | C=CCOC(N)=O |  | 0.948%
12 | COc1ccc(/C(=C/C(=O)N2CCOCC2)c2ccc(Cl)cc2)cc1OC |  | -8.26%
13 | Clc1ccc(-c2ccc(Cl)c(Cl)c2Cl)c(Cl)c1Cl |  | -14.3%
14 | CSCCCN=C=S |  | -18.2%
15 | CCCCCCCCCCBr |  | -0.203%
16 | CC(C)[C@H](C(=O)OC(C#N)c1cccc(Oc2ccccc2)c1)c1ccc(OC(F)F)cc1 (stereo not given in full) |  | -2.01%
17 | Oc1ccc(C(c2ccc(O)cc2)(C(F)(F)F)C(F)(F)F)cc1 | inactive | 
18 | CC(C)[C@H](C(=O)O[C@H](C#N)c1cccc(Oc2ccccc2)c1)c1ccc(Cl)cc1 |  | 7.66%
19 | ClCCN1CCOCC1 |  | 4.83%
20 | Clc1ccc(Oc2ccccc2)cc1 |  | -3.74%

Row | Compound | Potency | activity change, negative = inhibition
21 | CCN |  | -0.589%
22 | [CH3][Hg][Cl] | 27.2 µM (active) | 
23 | O=c1c(C2CC(c3ccc(-c4ccc(Br)cc4)cc3)Cc3ccccc32)c(O)sc2ccccc12 (stereo not given) |  | -0.587% [at 42.5 µM]
24 | CCOC(=O)c1ccccc1S(=O)(=O)NC(=O)Nc1nc(Cl)cc(OC)n1 |  | -0.123%
25 | c1ccc(OCC2CO2)cc1 (stereo not given) |  | 0.973%
26 | Cc1cc(C(C)(C)c2cc(C)c(O)c(C)c2)cc(C)c1O |  | -4.39%
27 | CC1(C)[C@H](C(=O)O[C@H](C#N)c2cccc(Oc3ccccc3)c2)[C@@H]1/C=C(\Cl)C(F)(F)F | inactive | 
28 | CC(=O)c1ccc(-c2ccccc2)cc1 | 24.3 µM (active) | 
29 | CCOC(=O)C1(c2ccccc2)CCN(CCC(C#N)(c2ccccc2)c2ccccc2)CC1 |  | 12.3% [at 42.5 µM]
30 | FC(Cl)(Cl)Cl |  | -1.81%
31 | COP(=O)(CCC(=O)NCO)OC |  | 3.09%
32 | N#Cc1ccc(O)cc1 |  | -17%
33 | CCc1cc(C)cc(CC)c1-c1c(OC(=O)C(C)(C)C)n2n(c1=O)CCOCC2 |  | -12%
34 | C[C@@H]1CC[C@@]2(OC1)O[C@H]1[C@@H](O)[C@H]3[C@@H]4CC[C@H]5C[C@@H](O[C@@H]6O[C@H](CO)[C@H](O[C@@H]7O[C@H](CO)[C@@H](O)[C@H](O[C@@H]8OC[C@@H](O)[C@H](O)[C@H]8O)[C@H]7O[C@@H]7O[C@H](CO)[C@@H](O)[C@H](O[C@@H]8O[C@H](CO)[C@@H](O)[C@H](O)[C@H]8O)[C@H]7O)[C@H](O)[C@H]6O)[C@H](O)C[C@]5(C)[C@H]4CC[C@]3(C)[C@H]1[C@@H]2C |  | 1.92%
35 | Oc1cc(Cl)c(Cl)c(Cl)c1 |  | -11.8%
36 | CCOP(=S)(OCC)OC(Cl)C(Cl)(Cl)Cl (stereo not given) |  | -5.13%
37 | CN(CCCC(O)c1cccnc1)N=O (stereo not given) |  | -0.278%
38 | O=[N+]([O-])c1cc(C(F)(F)F)c(Cl)c([N+](=O)[O-])c1Cl |  | -26.7%
39 | NC(=O)c1ccc(N)nc1 |  | 0.206%
40 | CN(C)C(=S)S | inactive | 
